Test results taken from the supplement of paper PMC6992640.

test system: WHIM30 (cells of a triple-negative basal-like breast cancer xenograft); experiment: cell viability of combination (% of vehicle); higher = less cytotoxic; settings: 1 µM; 72 h; partner dose: 10 nM
Method: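 PDX cells were treated for 72 h with each drug at 1 µM plus carfilzomib (10 nM; 100 nM for WHIM2). Luciferase viability is expressed as percent of vehicle.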

Structure (SMILES)	cell viability of combination
Cc1ccc(NC(=O)c2ccc(CN3CCN(C)CC3)cc2)cc1Nc1nc(-c2cccnc2)cs1 [Masitinib (AB1010)] + CC(C)C[C@H](NC(=O)[C@H](CCc1ccccc1)NC(=O)CN1CCOCC1)C(=O)N[C@@H](Cc1ccccc1)C(=O)N[C@@H](CC(C)C)C(=O)[C@@]1(C)CO1 [Carfilzomib]	28.7
COC(=O)NC(C(=O)N1CCCC1c1ncc(-c2ccc(-c3ccc(-c4cnc(C5CCCN5C(=O)C(NC(=O)OC)C(C)C)[nH]4)cc3)cc2)[nH]1)C(C)C (stereo not given) + CC(C)C[C@H](NC(=O)[C@H](CCc1ccccc1)NC(=O)CN1CCOCC1)C(=O)N[C@@H](Cc1ccccc1)C(=O)N[C@@H](CC(C)C)C(=O)[C@@]1(C)CO1 [Carfilzomib]	25.3
Nc1ncn(C2OC(CO)C(O)C2O)c(=O)n1 (stereo not given) [5-Azacytidine] + CC(C)C[C@H](NC(=O)[C@H](CCc1ccccc1)NC(=O)CN1CCOCC1)C(=O)N[C@@H](Cc1ccccc1)C(=O)N[C@@H](CC(C)C)C(=O)[C@@]1(C)CO1 [Carfilzomib]	20.7
Cl.Cl.Fc1ccc(C(c2ccc(F)cc2)N2CCN(CC=Cc3ccccc3)CC2)cc1 [Flunarizine 2HCl] + CC(C)C[C@H](NC(=O)[C@H](CCc1ccccc1)NC(=O)CN1CCOCC1)C(=O)N[C@@H](Cc1ccccc1)C(=O)N[C@@H](CC(C)C)C(=O)[C@@]1(C)CO1 [Carfilzomib]	15
Cc1ccc(C(=O)N(CCCN)C(c2nc3cc(Cl)ccc3c(=O)n2Cc2ccccc2)C(C)C)cc1 (stereo not given) + CC(C)C[C@H](NC(=O)[C@H](CCc1ccccc1)NC(=O)CN1CCOCC1)C(=O)N[C@@H](Cc1ccccc1)C(=O)N[C@@H](CC(C)C)C(=O)[C@@]1(C)CO1 [Carfilzomib]	19.6
CC[C@H](C)[C@H]1O[C@]2(CC[C@@H]1C)C[C@@H]1C[C@@H](C/C=C(\C)[C@@H](O[C@H]3C[C@H](OC)[C@@H](O[C@H]4C[C@H](OC)[C@@H](O)[C@H](C)O4)[C@H](C)O3)[C@@H](C)/C=C/C=C3\CO[C@@H]4[C@H](O)C(C)=C[C@@H](C(=O)O1)[C@]34O)O2 [Ivermectin] + CC(C)C[C@H](NC(=O)[C@H](CCc1ccccc1)NC(=O)CN1CCOCC1)C(=O)N[C@@H](Cc1ccccc1)C(=O)N[C@@H](CC(C)C)C(=O)[C@@]1(C)CO1 [Carfilzomib]	20.6
Clc1ccc(C(Cn2ccnc2)OCc2ccsc2Cl)c(Cl)c1 (stereo not given) [Tioconazole] + CC(C)C[C@H](NC(=O)[C@H](CCc1ccccc1)NC(=O)CN1CCOCC1)C(=O)N[C@@H](Cc1ccccc1)C(=O)N[C@@H](CC(C)C)C(=O)[C@@]1(C)CO1 [Carfilzomib]	16.9
CC1(C)CCC(c2ccc(Cl)cc2)=C(CN2CCN(c3ccc(C(=O)NS(=O)(=O)c4ccc(NC(CCN5CCOCC5)CSc5ccccc5)c(S(=O)(=O)C(F)(F)F)c4)cc3)CC2)C1 (stereo not given) [ABT-263 (Navitoclax)] + CC(C)C[C@H](NC(=O)[C@H](CCc1ccccc1)NC(=O)CN1CCOCC1)C(=O)N[C@@H](Cc1ccccc1)C(=O)N[C@@H](CC(C)C)C(=O)[C@@]1(C)CO1 [Carfilzomib]	13.3
CCN(CC)CCNC(=O)c1c(C)[nH]c(C=C2C(=O)Nc3ccc(F)cc32)c1C.O=C(O)CC(O)C(=O)O [Sunitinib malate] + CC(C)C[C@H](NC(=O)[C@H](CCc1ccccc1)NC(=O)CN1CCOCC1)C(=O)N[C@@H](Cc1ccccc1)C(=O)N[C@@H](CC(C)C)C(=O)[C@@]1(C)CO1 [Carfilzomib]	33.1
CC(C)CC(NC(=O)CNC(=O)c1cc(Cl)ccc1Cl)B(O)O (stereo not given) + CC(C)C[C@H](NC(=O)[C@H](CCc1ccccc1)NC(=O)CN1CCOCC1)C(=O)N[C@@H](Cc1ccccc1)C(=O)N[C@@H](CC(C)C)C(=O)[C@@]1(C)CO1 [Carfilzomib]	9.5
CN1CCN(CCCN2c3ccccc3Sc3ccc(C(F)(F)F)cc32)CC1.Cl.Cl [Trifluoperazine 2HCl] + CC(C)C[C@H](NC(=O)[C@H](CCc1ccccc1)NC(=O)CN1CCOCC1)C(=O)N[C@@H](Cc1ccccc1)C(=O)N[C@@H](CC(C)C)C(=O)[C@@]1(C)CO1 [Carfilzomib]	16.7
CC1(C)Cc2c(-c3ccccc3)c(-c3ccc(Cl)cc3)c(CC(=O)O)n2C1 [Licofelone] + CC(C)C[C@H](NC(=O)[C@H](CCc1ccccc1)NC(=O)CN1CCOCC1)C(=O)N[C@@H](Cc1ccccc1)C(=O)N[C@@H](CC(C)C)C(=O)[C@@]1(C)CO1 [Carfilzomib]	18.6
O=C(NN=Cc1ccc([N+](=O)[O-])o1)c1ccc(O)cc1 [Nifuroxazide] + CC(C)C[C@H](NC(=O)[C@H](CCc1ccccc1)NC(=O)CN1CCOCC1)C(=O)N[C@@H](Cc1ccccc1)C(=O)N[C@@H](CC(C)C)C(=O)[C@@]1(C)CO1 [Carfilzomib]	12.5
C[C@H]1O[C@@H](O[C@H]2[C@@H](O)C[C@H](O[C@H]3[C@@H](O)C[C@H](O[C@H]4CC[C@@]5(C)[C@H](CC[C@@H]6[C@@H]5C[C@@H](O)[C@]5(C)[C@@H](C7=CC(=O)OC7)CC[C@]65O)C4)O[C@@H]3C)O[C@@H]2C)C[C@H](O)[C@@H]1O [Digoxin] + CC(C)C[C@H](NC(=O)[C@H](CCc1ccccc1)NC(=O)CN1CCOCC1)C(=O)N[C@@H](Cc1ccccc1)C(=O)N[C@@H](CC(C)C)C(=O)[C@@]1(C)CO1 [Carfilzomib]	4.55
CO[C@@]12[C@H](COC(N)=O)C3=C(C(=O)C(C)=C(N)C3=O)N1C[C@@H]1N[C@@H]12 [Mitomycin C] + CC(C)C[C@H](NC(=O)[C@H](CCc1ccccc1)NC(=O)CN1CCOCC1)C(=O)N[C@@H](Cc1ccccc1)C(=O)N[C@@H](CC(C)C)C(=O)[C@@]1(C)CO1 [Carfilzomib]	23.5
CNC(=O)c1cc(Oc2ccc(NC(=O)Nc3ccc(Cl)c(C(F)(F)F)c3)cc2)ccn1 [Sorafenib] + CC(C)C[C@H](NC(=O)[C@H](CCc1ccccc1)NC(=O)CN1CCOCC1)C(=O)N[C@@H](Cc1ccccc1)C(=O)N[C@@H](CC(C)C)C(=O)[C@@]1(C)CO1 [Carfilzomib]	18
CN(C)c1ccc(O)c2c1CC1CC3C(N(C)C)C(=O)C(C(N)=O)=C(O)C3(O)C(=O)C1=C2O.Cl (stereo not given) [Minocycline HCl] + CC(C)C[C@H](NC(=O)[C@H](CCc1ccccc1)NC(=O)CN1CCOCC1)C(=O)N[C@@H](Cc1ccccc1)C(=O)N[C@@H](CC(C)C)C(=O)[C@@]1(C)CO1 [Carfilzomib]	26.4
O=C1C=CC=CC1=C1NC(=C2C=CC=CC2=O)N(c2ccc(C(=O)O)cc2)N1 [Deferasirox] + CC(C)C[C@H](NC(=O)[C@H](CCc1ccccc1)NC(=O)CN1CCOCC1)C(=O)N[C@@H](Cc1ccccc1)C(=O)N[C@@H](CC(C)C)C(=O)[C@@]1(C)CO1 [Carfilzomib]	23.7
CCN(CC)CCCC(C)Nc1ccnc2cc(Cl)ccc12.O=P(O)(O)O.O=P(O)(O)O (stereo not given) [Chloroquine diphosphate] + CC(C)C[C@H](NC(=O)[C@H](CCc1ccccc1)NC(=O)CN1CCOCC1)C(=O)N[C@@H](Cc1ccccc1)C(=O)N[C@@H](CC(C)C)C(=O)[C@@]1(C)CO1 [Carfilzomib]	13.5
COc1cc(C(=O)NS(=O)(=O)c2ccccc2C)ccc1Cc1cn(C)c2ccc(NC(=O)OC3CCCC3)cc12 [Zafirlukast] + CC(C)C[C@H](NC(=O)[C@H](CCc1ccccc1)NC(=O)CN1CCOCC1)C(=O)N[C@@H](Cc1ccccc1)C(=O)N[C@@H](CC(C)C)C(=O)[C@@]1(C)CO1 [Carfilzomib]	17.9
